Data reported in PubChem BioAssay AID720566 (Broad Institute, 2013).
Results with a measured potency or affinity are listed apart. Calls of active or inactive are those of the source.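 The calls were made as follows: active = in all runs, an absorbance decrease of 25% or more of the average positive control decrease; inconclusive = runs conflict, with both active and inactive results; inactive = all runs inactive, opposite-direction effects included.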

Target: Protein disulfide-isomerase A6 (Homo sapiens) (UniProt Q15084)
Sequence (Q15084 whole entry, looked up): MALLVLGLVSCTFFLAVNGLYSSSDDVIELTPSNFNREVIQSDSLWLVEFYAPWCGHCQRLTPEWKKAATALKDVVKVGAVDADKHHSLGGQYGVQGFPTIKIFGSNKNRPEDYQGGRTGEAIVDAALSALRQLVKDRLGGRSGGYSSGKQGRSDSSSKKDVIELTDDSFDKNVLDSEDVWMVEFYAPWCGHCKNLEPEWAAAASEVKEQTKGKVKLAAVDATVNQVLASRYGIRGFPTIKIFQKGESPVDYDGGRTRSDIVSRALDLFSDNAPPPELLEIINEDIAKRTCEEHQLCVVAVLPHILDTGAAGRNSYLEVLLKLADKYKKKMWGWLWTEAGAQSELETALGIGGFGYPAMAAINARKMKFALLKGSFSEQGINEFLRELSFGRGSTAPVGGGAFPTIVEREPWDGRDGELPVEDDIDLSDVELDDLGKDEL
Assay: reduced insulin turbidity driven by ERp5 (PDIA6) – biochemical, absorbance 650 nm, cherry-picked samples, dose response (AID 720566);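 also: negative values mean less insulin aggregation so ERp5 inhibition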
Conditions: Recombinant ERp5 insulin aggregation; series mostly up to 35 µM; activity change, negative = inhibition: at the top concentration

Row | Compound | activity change, negative = inhibition
1 | C/C=C/c1ccc2c(c1)O[C@@H](CN(C)S(C)(=O)=O)[C@H](C)CN([C@@H](C)CO)S2(=O)=O | 2.99% (inactive)
2 | COc1ccc2c3c([nH]c2c1)[C@H](CO)N(Cc1ccccc1Cl)CC31CN(C(=O)C2CC2)C1 | 9.35% (inactive)
3 | CN(CC(=O)Nc1ccc(F)c(F)c1F)C(=O)c1cc(-c2ccncc2)nc2ccccc12 | 5.55% (inactive)
4 | CCCNC(=O)C[C@@H]1C[C@@H]2c3cc(NS(C)(=O)=O)ccc3O[C@@H]2[C@H](CO)O1 | 1.83% (inactive)
5 | O=C(C[C@H]1C[C@@H]2c3cc(NC(=O)NC4CCCC4)ccc3O[C@@H]2[C@@H](CO)O1)NCc1ccc(Cl)cc1 | -3.35% (inactive)
6 | COc1ccc(S(=O)(=O)Nc2ccc3c(c2)CC(=O)N([C@H](C)CO)C[C@H](C)[C@H](CN(C)C(=O)Nc2ccccc2)O3)cc1 | -10.3% (inactive)
7 | COC(=O)[C@]1(C)N[C@H](CN(C)S(=O)(=O)c2ccc(OC(F)(F)F)cc2)[C@@H]2C(=O)N(C)C(=O)[C@@H]21 | 2.15% (inactive)
8 | C[C@H]1CN([C@@H](C)CO)C(=O)Cc2cc(NC(=O)Nc3cccc4ccccc34)ccc2O[C@H]1CN(C)Cc1ccc(C(F)(F)F)cc1 | 4.47% (inactive)
9 | CCN(c1ccccc1)S(=O)(=O)c1ccc(OC)c(NC(=O)c2c(C)noc2C)c1 | -6.23% (inactive)
10 | CN(C)C(=O)C[C@@H]1C[C@H]2c3cc(NS(C)(=O)=O)ccc3O[C@H]2[C@@H](CO)O1 | -1.45% (inactive)
11 | COc1ccc2c3c([nH]c2c1)[C@H](CO)N(C(=O)C1CCOCC1)CC31CCN(Cc2nccs2)CC1 | 4.53% (inactive)
12 | COCC#Cc1cnc2c(c1)C(=O)N([C@H](C)CO)C[C@@H](C)[C@H](CN(C)C(=O)NC1CCCC1)O2 | -13% (inactive)
13 | C/C=C/c1ccc2c(c1)O[C@H](CN(C)Cc1cncnc1)[C@H](C)CN([C@@H](C)CO)S2(=O)=O | 3.18% (inactive)
14 | O=C(CCN1C(=O)/C(=C\c2ccccc2)SC1=S)NCCCN1CCOCC1 | -1.25% (inactive)
15 | O=C(C[C@@H]1C[C@H]2c3cc(NS(=O)(=O)c4ccccc4)ccc3O[C@H]2[C@H](CO)O1)NC1CCCCC1 | -9.74% (inactive)
16 | C[C@H](CO)N1C[C@H](C)[C@@H](CN(C)S(=O)(=O)c2ccc(Oc3ccccc3)cc2)OCc2cnnn2CCCC1=O | 3.54% (inactive)
17 | O=C(c1cccc(F)c1)N1CCCCN2[C@H](C1)[C@H](c1ccc(-c3ccccc3)cc1)[C@@H]2CO | 10.4% (inactive)

Row | Compound | activity change, negative = inhibition
18 | COc1ccc(NC(=O)CSc2nnc(NC(=O)C3CC3)s2)cc1OC | -1.02% (inactive)
19 | COCC(=O)N(C)C[C@H]1Oc2cc(C#CC(C)(C)O)ccc2S(=O)(=O)N([C@H](C)CO)C[C@H]1C | 2.98% (inactive)
20 | C[C@@H]1CN([C@H](C)CO)C(=O)c2cccc(NC(=O)Nc3cccc4ccccc34)c2O[C@@H]1CN(C)C(=O)Nc1ccc(C(F)(F)F)cc1 | -7.04% (inactive)
21 | COc1cccc(C(=O)OCC(=O)c2[nH]c(C)c(C(C)=O)c2C)c1 | -24.1% (inactive)
22 | O=C(N/N=C1\CCCc2ccccc21)c1ccccc1Cl | -19.1% (inactive)
23 | CC(C)CC#Cc1ccc2c(c1)O[C@@H](CN(C)C(=O)c1ccccn1)[C@@H](C)CN([C@@H](C)CO)S2(=O)=O | -13.4% (inactive)
24 | COc1ccc2c3c([nH]c2c1)[C@@H](CO)N(C(=O)C1CCCC1)CC31CCN(C(=O)NC(C)C)CC1 | 4.34% (inactive)
25 | Cc1noc(C)c1NC(=O)Nc1cccc2c1O[C@H](CN(C)S(=O)(=O)c1ccc(Cl)cc1)[C@@H](C)CN([C@H](C)CO)C2=O | -8.97% (inactive)
26 | C[C@@H]1CN([C@H](C)CO)C(=O)Cc2cc(NC(=O)Nc3cccc4ccccc34)ccc2O[C@@H]1CN(C)C(=O)Nc1cccc2ccccc12 | 11.3% (inactive)
27 | CN1CCN(C(=O)C[C@@H]2C[C@@H]3c4cc(NC(=O)C5CCOCC5)ccc4O[C@@H]3[C@H](CO)O2)CC1 | -0.931% (inactive)
28 | COc1cccc(CC(=O)NNC(=O)CN(C)S(=O)(=O)c2ccc(C)cc2)c1 | 6% (inactive)
29 | C[C@@H]1CN([C@@H](C)CO)C(=O)c2cc(NC(=O)Nc3ccc4c(c3)OCO4)ccc2O[C@@H]1CN(C)Cc1ccc(C(=O)O)cc1 | -9.55% (inactive)
30 | CCC(=O)Nc1ccc2c(c1)C(=O)N(C)[C@H]1CC[C@@H](CC(=O)NCC3CC3)O[C@H]1CO2 | 1.64% (inactive)
31 | O=C(C[C@H]1C[C@@H]2c3cc(NC(=O)CC4CC4)ccc3O[C@@H]2[C@@H](CO)O1)NCc1ccc(-c2ccccc2)cc1 | -3.76% (inactive)
32 | C[C@@H]1CN([C@@H](C)CO)C(=O)Cc2cc(NC(=O)Nc3ccc(C(F)(F)F)cc3)ccc2O[C@@H]1CN(C)Cc1ccc(Cl)c(Cl)c1 | 6.89% (inactive)
33 | CC(C)C#Cc1ccc2c(c1)O[C@@H](CN(C)C(=O)C1CC1)[C@@H](C)CN([C@@H](C)CO)S2(=O)=O | -7.81% (inactive)
